# Data reported in paper PMC13494018.
# A number with no mark means an inactive call. The rule behind the calls is not given here.
# Target: VTCN1, Q7Z7D3
# Sequence (Q7Z7D3 whole entry): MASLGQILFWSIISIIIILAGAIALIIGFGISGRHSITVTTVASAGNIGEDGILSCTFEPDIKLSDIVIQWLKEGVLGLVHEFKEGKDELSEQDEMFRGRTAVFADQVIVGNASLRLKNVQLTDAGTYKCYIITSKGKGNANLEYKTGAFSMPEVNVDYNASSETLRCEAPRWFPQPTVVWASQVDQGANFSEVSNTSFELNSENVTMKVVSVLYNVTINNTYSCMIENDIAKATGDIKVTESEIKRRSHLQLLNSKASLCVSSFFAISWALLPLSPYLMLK
row,Binder,binding in a display sort
1,d4r2_design_ppi_460_dldesign_0_cycle0_af2pred (protein) EELKKLTEEALKKAEEAEKKAKELIKEGKTTPLVKKALEAAEKAEAASISPERALEYAKKAEELYKKAIEEIK,not found
2,d4r2_design_ppi_432_dldesign_0_cycle1_af2pred (protein) EEEEKKKAEEEAKKVAELALKDPEAGAKAAKEMLPWSAEGLEALAKALAEAAKKAAKEDPEKAEKIKKVYNDAASAALRAEAKEERKA,not found
3,d4r3_design_ppi_53_dldesign_0_cycle1_af2pred (protein) MDPEVTKKKEAEVEAAGDVKLEGIKYLEEAKKLAKEDKEKGRKLLEEAAKEFKERAKEYEKEGKKIAARYAKEEAKKLEELAKEL,not found
4,d4r3_design_ppi_205_dldesign_0_cycle1_af2pred (protein) DLDAKAQALLDQAKEALAQMQATAADTVAYLSQATDAKYYARKAAKLDPKFKPQADALIAQLDAALAAAKAAYQAAKAAAA,not found
5,d4r3_design_ppi_140_dldesign_0_cycle0_af2pred (protein) ATEEQKLKAEAAALGGLYVFSPEGGKRRLERIKEELEEEAERYKEENPEKGPEYEKELREKFETLKELMEKEAAEIKA,not found
6,d4r3_design_ppi_187_dldesign_0_cycle1_af2pred (protein) SEEKEEGEIYVKHAKLAIEAGKEEKEAGDYKSAIALAKTAIKEAKRAIENPDEEAKKKGKEKLKEAEKALEEIEKALKEAEEK,not found
7,d4r3_design_ppi_206_dldesign_0_cycle1_af2pred (protein) SPEERELAARAQEEAALAKGMKIVVKNNPKSEKAIKDAEETAKEALEAAERIEKLENPTPEAKAAAERARKEAEELLKEVKKAK,not found
8,d4r3_design_ppi_27_dldesign_0_cycle1_af2pred (protein) AEEKAKRMEKKAKEIAEEAKELKKNAPKLDPEEAEKKARLLLGRAEGLLEQAKFGGLPEKVEKAAKEAVKAAKEALKVAKELKEK,not found
9,d4r3_design_ppi_32_dldesign_0_cycle1_af2pred (protein) AEEKAKEAKELAEKAKKTAKEAKELGDEEAAKLAEEGAKDAEEASKIFESGASPAEQADAMAKYRSGKAYNDLAEKRIKEKKK,not found
10,d4r2_design_ppi_477_dldesign_0_cycle0_af2pred (protein) EEEKKEKLKKERHELASELARLASLADALGDKELAEKAEKAMELLALDPEKGKEAAKEVKEAAKKRLAAAKAAAA,not found
11,d4r2_design_ppi_432_dldesign_0_cycle0_af2pred (protein) AEEELKEAERKAKEVAKLAMEDPEAGAKEAEKMSEGSAEALEALAKELKKAAKEAEKEDKEKAEKIKKIYNKAAAAALRAEALADNAA,not found
12,d4r3_design_ppi_205_dldesign_0_cycle0_af2pred (protein) SKEEKVKEYLEKAKEALEKMKETAADATAMNANYTEAKYYADKAAKESEEFKEEAEKLKEEAKKAYKEAAAKYAAAKAAAA,not found
13,d4r3_design_ppi_225_dldesign_0_cycle0_af2pred (protein) AEDAALAKQAAAKLAEARQKANEALQYAKNGNVEEAKKSLEEAKAALAEAKALAAKASPETQAKAQKALDGVEKRIAEAEKAIKEK,not found
14,d4r2_design_ppi_419_dldesign_0_cycle0_af2pred (protein) DEEKEELKKKIEEAKKKVEEAKKLAEKTSEEVKKLTKEAETEIALAEGYLDNGAAIELAKKKAEEGLKLADEALKLAEKILKEKE,not found
15,d4r3_design_ppi_225_dldesign_0_cycle1_af2pred (protein) AADAALAAAAAEELAKARSLATEALLYAKKGKVEEAKKLLEEAEKALKKAEELAAAASPEVQARAKKAIEGVKKKIEEAKKAIKEK,not found
16,d4r3_design_ppi_139_dldesign_0_cycle1_af2pred (protein) SMMDEVAKKREKKLIEESTAAAKAALAEAKAIAAGADTPENRAARAAAAEKAIANARIAGGALGKEEGEKLVSEVEAAVKA,not found
17,d4r3_design_ppi_39_dldesign_0_cycle0_af2pred (protein) DYEKKLKEEMEKYKKEAEKAAADPGAMYQKVLEGKAAADGIVNIAKEEAEEKGDEELKKKAEEAKKKAEEAIKEMKAKADAAAAA,not found
18,d4r3_design_ppi_43_dldesign_0_cycle1_af2pred (protein) SLIEEMKKELEELVKKAEAASPAEAPWYAQEARSYGKYYSEKVEKEGNPEEAKKAKEIAEKLSEEARKIAEKKR,not found
19,d4r3_design_ppi_107_dldesign_0_cycle1_af2pred (protein) SAAAKEAAEKQEGRFEADLYEVKAKNAAEKYKDDKKKQAEVLEKIAEEAKKKAKEASPVIAKGYKEGAKVAEKLAKEAKKEA,not found
